GRK2 aptamer HTS – human GRK2 inhibition via aptamer displacement; bead flow cytometry, FAM-aptamer displacement from GRK2; P25098; 0.59% of 330,000 active; inhibition of aptamer binding, % at 10 µM;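 active = inhibition of aptamer binding above 40%, roughly 3 SD of noise, on plates passing a quality check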;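 also: median bead fluorescence of bound FAM aptamer so fluorescent compounds give negative values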
Target sequence (P25098 whole entry, looked up): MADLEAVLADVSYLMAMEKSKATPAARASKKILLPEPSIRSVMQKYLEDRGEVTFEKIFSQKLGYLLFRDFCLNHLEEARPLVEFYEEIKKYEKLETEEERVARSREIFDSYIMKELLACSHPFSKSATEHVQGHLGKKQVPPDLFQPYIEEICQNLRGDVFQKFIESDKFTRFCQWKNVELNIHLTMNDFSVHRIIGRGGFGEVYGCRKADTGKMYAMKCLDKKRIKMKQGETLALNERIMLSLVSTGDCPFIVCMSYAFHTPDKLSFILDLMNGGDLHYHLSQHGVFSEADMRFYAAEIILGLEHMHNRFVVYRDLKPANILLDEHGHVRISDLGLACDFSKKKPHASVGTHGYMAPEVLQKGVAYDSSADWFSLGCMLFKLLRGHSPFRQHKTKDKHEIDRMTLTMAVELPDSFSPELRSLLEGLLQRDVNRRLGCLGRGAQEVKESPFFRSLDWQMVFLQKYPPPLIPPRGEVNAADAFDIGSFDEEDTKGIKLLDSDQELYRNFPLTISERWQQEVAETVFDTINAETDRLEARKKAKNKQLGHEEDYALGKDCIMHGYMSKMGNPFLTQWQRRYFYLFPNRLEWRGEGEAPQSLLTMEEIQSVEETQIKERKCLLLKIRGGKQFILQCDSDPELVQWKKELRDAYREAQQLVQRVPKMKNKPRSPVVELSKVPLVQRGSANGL
MEKK2wt PB1 HTS – raises or lowers MEK5 binding to wildtype human MEKK2 PB1 domain; Q9Y2U5; bead flow cytometry, Alexa488-MEK5 binding to MEKK2 WT; actives lie on both sides; binding response (% of control), % at 10 µM; 1.1% of 290,000 active; AID 1531; in the data active = binding response below about 67% or above about 130%
MEKK2mut PB1 HTS – signal of MEK5 binding to mutant human MEKK2 PB1 domain; bead flow cytometry, Alexa488-MEK5 binding to MEKK2 mutant; 0.35% of 290,000 active; percent response, % at 10 µM; in the data active = percent response above about 24%, passing the limit was not always enough
MEKK3 PB1 HTS – modulators (inhibitors or enhancers) of MEK5 binding to human MEKK3 PB1 domain; Q99759; binding response (% of control), % at 10 µM; 1.4% of 290,000 active; bead-based flow cytometry, Alexa488-MEK5 binding to MEKK3; actives lie on both sides; 0 = blocked by unlabeled MEK5, 100 = vehicle;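 active = binding response more than 3 SD above or below the average of its plate-row segment, actives on both sides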;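 also: Alexa488 bead fluorescence after subtracting the streptavidin-only scavenger bead signal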
MEKK2wt confirm – raises or lowers MEK5 binding to wildtype human MEKK2, retest | bead flow cytometry, Alexa488-MEK5 binding to MEKK2 WT; actives lie on both sides | AID 1892 | shares compounds with MEKK3 PB1 HTS | 2.4% of 5,900 active | binding response (% of control), % at 10 µM; in the data active = binding response below about 16% or above about 210%; inactive = in between
MEKK2mut-MEK5 – signal of MEK5 binding to mutant human MEKK2, retest; shares compounds with MEKK3 PB1 HTS; bead flow cytometry, Alexa488-MEK5 binding to MEKK2 mutant; percent response, % at 10 µM; 2% of 5,900 active; in the data active = percent response mostly above about 71%, no sharp cut-off; inactive = mostly below about 38%;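 also: higher means compound restores mutant binding toward wildtype level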
MEKK3-MEK5 inh – confirmation of inhibitors of MEK5 binding to human MEKK3. shares compounds with MEKK3 PB1 HTS. bead flow cytometry, Alexa488-MEK5 binding to MEKK3; stronger effect = lower value. binding response (% of control), % at 10 µM. 1.8% of 5,900 active;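 active = binding response below 72% of control, or above a set upper limit, though filed actives all read lower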
Large screens that a line does not name were inactive (follow-up assays come after a bar, where shown); ! = repeats disagree; [ ] = dose if it differs, or a comment. Sampled rows, rich in hits. Any-hit rate of the full collection: about 2.5%.

O=c1oc2cc(O)ccc2cc1-c1nc2c(s1)CCc1ccccc1-2	none
COc1cc(CNc2ccc(O)cc2)cc(Br)c1OCc1ccccc1	none
Cc1cc(C)nc(N2CCC(C(=O)NC3CCCc4ccccc43)CC2)n1 (stereo not given)	none
COc1ccc(N/C=C\C(=O)c2ccc3c(c2)OCO3)cc1	MEKK2wt PB1 HTS -1.0[inhibitor], MEKK3 PB1 HTS 1.0[inhibitor] | MEKK2wt confirm inactive | MEKK2mut-MEK5 inactive | MEKK3-MEK5 inh inactive
COc1ccccc1NS(=O)(=O)c1cc([N+](=O)[O-])ccc1N/N=C/c1c(C)[nH]c2ccccc12	MEKK2mut PB1 HTS 67 (no result: MEKK2wt PB1 HTS) | MEKK2wt confirm inactive | MEKK2mut-MEK5 inactive | MEKK3-MEK5 inh inactive
Cc1ccc2c(c1)C1NC(=S)NC(C)(O2)C1C(=O)Nc1ccc(Cl)cc1 (stereo not given)	MEKK3 PB1 HTS 146 | MEKK2wt confirm inactive | MEKK2mut-MEK5 inactive | MEKK3-MEK5 inh inactive
COc1ccc(OC)c(-c2csc(NC(=O)CSc3ccc([N+](=O)[O-])cc3)n2)c1	MEKK3 PB1 HTS 141 | MEKK2wt confirm inactive | MEKK2mut-MEK5 inactive | MEKK3-MEK5 inh inactive
COc1ccc(-c2cc(=O)c3c(OC)c(OC)c(OC)c(OC)c3o2)cc1OC	MEKK3 PB1 HTS 68.0![inhibitor] | MEKK2wt confirm inactive | MEKK2mut-MEK5 inactive | MEKK3-MEK5 inh inactive
CCN1C(=O)/C(=C/C=C2\N(CC)c3cc(S(=O)(=O)N(C)C)ccc3N2c2ccccc2)SC1=S	MEKK2wt PB1 HTS 53[inhibitor] | MEKK2wt confirm inactive | MEKK2mut-MEK5 inactive | MEKK3-MEK5 inh inactive
O=S(=O)(c1ccc(Cl)cc1)n1ccc(-c2cccc(OCc3c(F)cccc3Cl)c2)n1	none
O=C(CSc1nc2c(c(=O)n1-c1ccc(F)cc1)SCC2)NCc1ccco1	MEKK3 PB1 HTS 124 | MEKK2wt confirm inactive | MEKK2mut-MEK5 inactive | MEKK3-MEK5 inh inactive
Cc1ccc(-c2csc3nc4c5ccccc5c(NCCCN5CCOCC5)nn4c(=O)c23)cc1	MEKK2wt PB1 HTS 145.0 | MEKK2wt confirm inactive | MEKK2mut-MEK5 inactive | MEKK3-MEK5 inh inactive
COc1ccc(-n2cc(CNCCN3CCOC3=O)c(-c3ccccc3Cl)n2)cc1	none
COC(=O)CCCNC(=O)c1ccccn1	none
COC(=O)C1CCC(C)(C(=O)Nc2ccccc2)C1(C)C (stereo not given)	MEKK2wt PB1 HTS 3.0[inhibitor], MEKK3 PB1 HTS 3.0[inhibitor] | MEKK2wt confirm inactive | MEKK2mut-MEK5 inactive | MEKK3-MEK5 inh inactive
Cc1ccc(NC(=O)COC(=O)Cc2ccsc2)c(C)c1	none
CCn1c(SCC(=O)c2c[nH]c3ccccc23)nc2cc(S(=O)(=O)N3CCOCC3)ccc21	MEKK2wt PB1 HTS 62[inhibitor] | MEKK2wt confirm inactive | MEKK2mut-MEK5 inactive | MEKK3-MEK5 inh inactive
Cn1cc(CN2CCC[C@H]2CO)c(-c2cccc(Cl)c2)n1	none
CC(C)CCn1c(=O)c2ccccc2n2c(=S)[nH]nc12	none
COc1ccc(NC(=O)CN(C)CC(=O)Nc2ccc(Cl)cc2F)cc1	none
Cc1ccc(OCC(=O)N2CCN(c3nnc(-c4ccc(C)cc4)c4ccccc34)CC2)cc1	none
COc1ccc(OC(=O)C2CC(=O)N(c3ccc(C)cc3)C2)cc1 (stereo not given)	none
Cc1ccc(C(=O)NCC(=O)OC(C)C(=O)Nc2ccccc2[N+](=O)[O-])s1 (stereo not given)	none (no result: MEKK2wt PB1 HTS, MEKK2mut PB1 HTS, MEKK3 PB1 HTS)
Cc1cc(Nc2ccc(Cl)cc2)nc(-c2ccccc2O)n1	MEKK2wt PB1 HTS 140, MEKK2mut PB1 HTS 28 | MEKK2wt confirm inactive | MEKK2mut-MEK5 inactive | MEKK3-MEK5 inh inactive
Cc1cc2ncn(CCC(=O)NC(C)(C)C)c2cc1C	MEKK2wt PB1 HTS 4.0[inhibitor], MEKK3 PB1 HTS 3.0[inhibitor] | MEKK2wt confirm inactive | MEKK2mut-MEK5 inactive | MEKK3-MEK5 inh inactive
COc1ccc(/C=N/N=C2\SCC(=O)N2c2c(C)n(C)n(-c3ccccc3)c2=O)cc1OC	MEKK3 PB1 HTS 146.0 | MEKK2wt confirm inactive | MEKK2mut-MEK5 inactive | MEKK3-MEK5 inh inactive
COc1cc(NC(=O)C2CCCN(c3ncccn3)C2)cc(OC)c1 (stereo not given)	MEKK3 PB1 HTS 63.0[inhibitor] | MEKK2wt confirm inactive | MEKK2mut-MEK5 inactive | MEKK3-MEK5 inh inactive
CCN(CC)S(=O)(=O)c1cccc(-c2nnc(SCC(=O)NC)n2N)c1	MEKK2wt PB1 HTS 7.0[inhibitor], MEKK3 PB1 HTS 6.0[inhibitor] | MEKK2wt confirm inactive | MEKK2mut-MEK5 inactive | MEKK3-MEK5 inh inactive
CCCCCCCCCCCCCCCC[n+]1cccc(C(=O)N(CC)CC)c1	none
CCOc1ccc(Nc2c3ccccc3nc3ccccc23)cc1	MEKK2wt PB1 HTS 149 | MEKK2wt confirm inactive | MEKK2mut-MEK5 inactive | MEKK3-MEK5 inh inactive
N#C/C(=C\Nc1ccccc1SC(F)(F)F)c1nc(-c2ccc(Cl)cc2)cs1	none
Cc1c(NC(=O)CSc2nnc3c4ccccc4n(CCc4ccccc4)c3n2)c(=O)n(-c2ccccc2)n1C	none
CC(C)(C)c1ccc(NC(=O)Nc2ccc(F)cc2)cc1	MEKK3 PB1 HTS 130 | MEKK2wt confirm inactive | MEKK2mut-MEK5 inactive | MEKK3-MEK5 inh inactive
CC(=O)Nc1cccc2c1C(=O)N(c1cccc(C)c1)C2=O	MEKK3 PB1 HTS 73[inhibitor] | MEKK2wt confirm inactive | MEKK2mut-MEK5 inactive | MEKK3-MEK5 inh 53
CN(C)c1ccc(-c2nnc(-c3ccccc3F)o2)cc1	MEKK2mut PB1 HTS 26 | MEKK2wt confirm inactive | MEKK2mut-MEK5 inactive | MEKK3-MEK5 inh inactive
CCOC(=O)c1ccc(N2NC(=O)/C(=C/c3ccc(OC(=O)c4ccco4)c(OC)c3)C2=O)cc1	none
OCCC1CN(Cc2ccc3c(c2)CCO3)CCN1Cc1ccc(F)cc1 (stereo not given)	none
O=C(NCCCNC(=O)c1ccc(F)cc1)c1ccc(F)cc1	none
O=C(CSc1ncn[nH]1)c1ccc2c(c1)OCCO2	MEKK3 PB1 HTS 77[inhibitor] | MEKK2wt confirm inactive | MEKK2mut-MEK5 inactive | MEKK3-MEK5 inh inactive
Cc1nn2c(COc3ccc(NC(=O)c4ccccc4Cl)cc3)nnc2c2ccccc12	none
COc1ccc(/C=N/Nc2ncnc3sc(C)c(C)c23)cc1	MEKK3 PB1 HTS 133 | MEKK2wt confirm inactive | MEKK2mut-MEK5 inactive | MEKK3-MEK5 inh inactive
CN(Cc1cnccn1)Cc1c(C(=O)N2CCc3ccccc3C2)nc2ccc(Cl)cn12	none
CCCOc1cccc(C(=O)NC(=S)Nc2ccc(N3CCN(C)CC3)cc2)c1	MEKK2wt PB1 HTS 152.0 | MEKK2wt confirm inactive | MEKK2mut-MEK5 inactive | MEKK3-MEK5 inh inactive
Cc1cc([N+](=O)[O-])nn1Cc1noc(C(=O)NCCc2ccccn2)n1	none
Cc1nc2c3ccccc3nc(NNC(=O)CCC(=O)NCCC(C)C)n2n1	MEKK3 PB1 HTS 130 | MEKK2wt confirm inactive | MEKK2mut-MEK5 inactive | MEKK3-MEK5 inh inactive
